A selection: hits, their analogues and other compounds. The true share with any hit is near 12%.
JMJD2A Tudor inh = blocks the human JMJD2A Tudor domain. O75164. AlphaScreen JMJD2A-Tudor / H3K4me3 peptide binding. Potency, µM (series often up to 114 µM), actives largely listed as inhibitors. hit rate 4.4% among 390,000. AID 504339; also: nearly all actives have a fitted effect of over 50% in size
Target sequence (O75164 whole entry, looked up, the tested form may be a part): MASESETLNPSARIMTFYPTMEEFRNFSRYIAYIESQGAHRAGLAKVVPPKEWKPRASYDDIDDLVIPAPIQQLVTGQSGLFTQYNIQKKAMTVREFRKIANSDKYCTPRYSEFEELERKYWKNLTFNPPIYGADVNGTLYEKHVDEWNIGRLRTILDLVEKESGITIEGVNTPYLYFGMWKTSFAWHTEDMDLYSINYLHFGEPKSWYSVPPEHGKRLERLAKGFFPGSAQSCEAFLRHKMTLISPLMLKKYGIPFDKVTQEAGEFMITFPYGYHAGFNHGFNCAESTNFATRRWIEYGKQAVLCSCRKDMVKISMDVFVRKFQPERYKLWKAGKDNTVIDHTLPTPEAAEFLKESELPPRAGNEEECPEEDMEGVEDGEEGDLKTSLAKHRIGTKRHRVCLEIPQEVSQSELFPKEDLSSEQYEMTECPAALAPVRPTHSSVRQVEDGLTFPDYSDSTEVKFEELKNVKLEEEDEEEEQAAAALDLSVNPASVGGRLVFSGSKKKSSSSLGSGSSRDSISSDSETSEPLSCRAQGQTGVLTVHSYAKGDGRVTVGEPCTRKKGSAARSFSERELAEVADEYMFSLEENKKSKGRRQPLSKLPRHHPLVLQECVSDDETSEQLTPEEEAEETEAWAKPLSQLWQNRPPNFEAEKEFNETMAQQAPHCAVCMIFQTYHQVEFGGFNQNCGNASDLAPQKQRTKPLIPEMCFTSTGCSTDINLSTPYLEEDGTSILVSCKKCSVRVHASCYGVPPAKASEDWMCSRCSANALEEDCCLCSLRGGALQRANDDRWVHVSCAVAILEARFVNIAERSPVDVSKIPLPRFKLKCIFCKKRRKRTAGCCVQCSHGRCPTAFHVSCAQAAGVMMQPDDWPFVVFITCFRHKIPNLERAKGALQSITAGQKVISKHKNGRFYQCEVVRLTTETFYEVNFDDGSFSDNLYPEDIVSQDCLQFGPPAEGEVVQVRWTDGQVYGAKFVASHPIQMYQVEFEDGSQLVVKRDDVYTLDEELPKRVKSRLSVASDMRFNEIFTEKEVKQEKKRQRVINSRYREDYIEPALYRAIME
G9a inh = blocks human histone lysine methyltransferase G9a; AID 504332; G9a H3K9 monomethylation, AlphaScreen, 2 h; Potency, µM (highest dose often 102 µM), hits mostly inhibitors; hit rate 8.8% among 350,000; Q96KQ7; also: nearly all actives have a fitted effect of over 75% in size
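Quantitative HTS format: methyltransferase activity on a biotin-tagged H3K9 peptide is measured by AlphaScreen, using a rabbit anti-monomethyl-H3K9 antibody with streptavidin donor and anti-IgG acceptor beads. Final levels are 20 nM enzyme, 500 nM peptide, 20 uM SAM; 2 h RT.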
HP1b binding inh = inhibitors of HP1-beta chromodomain binding to methylated histone tails; P83916; AlphaScreen HP1-beta / biotin-H3K9me3 peptide binding; Potency, µM (doses to about 114 µM), hits mostly inhibitors; hit rate 0.56% among 390,000; AID 540317; also: nearly all actives have a fitted effect of over 70% in size
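AlphaScreen: HP1-beta (50 nM) preformed 30 min with biotin-H3(1-18)K9me3 peptide (50 nM) in PBS pH 7.4, 0.01% Tween-20. Compound added for 30 min at RT, then streptavidin donor/nickel chelate acceptor beads (10 ug/mL) for 30 min.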
L3MBTL1 inh = blocks human L3MBTL1 | hit rate 0.66% among 230,000 | Potency, µM (titrated, usually from 57.1 µM), most hits filed as inhibitors | AlphaScreen L3MBTL1–H3K9me1 peptide binding | Q9Y468; also: nearly all actives have a fitted effect of over 60% in size
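L3MBTL1 (50 nM) pre-complexed 30 min with biotinylated H3(1-15)K9me1 peptide (75 nM), then compounds added for 30 min at room temperature; AlphaScreen streptavidin donor/nickel chelate acceptor beads (10 ug/mL final) read after 30 min dark incubation.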
Sfp inh = inhibitors of Bacillus subtilis Sfp phosphopantetheinyl transferase | Q9F4F7 | Biochemical Sfp PPTase activity, qHTS | Potency, µM, most hits filed as inhibitors | hit rate 3.5% among 310,000 | AID 1490;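 also: the enzyme is Sfp with the accession as filed and its product quenches rhodamine fluorescence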
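Step 1, compound plus 15 nM Sfp-PPTase, 15 min, room temperature. Step 2, add rhodamine-CoA (5 uM) and BHQ-2-YbbR (12.5 uM). Step 3, read 525/598 nm fluorescence at 0 and 30 min.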
BAZ2B block = blocks human BAZ2B. AlphaScreen BAZ2B-H3K14Ac peptide displacement. Potency, µM (highest dose often 114 µM), usual class: inhibitors. hit rate 4.4% among 360,000; also: nearly all actives have a fitted effect of over 60% in size
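Compounds, titrated to a top concentration of 110 uM, were incubated 30 min at room temperature with preformed BAZ2B/acetyl-K14 H3 peptide complex (50 nM each). Proximity signal was measured by AlphaScreen after 20 min with beads.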
Hits are given with their value; n = inactive; u = inconclusive; x = no result given; [ ] = dose if it differs, or a comment. Calls follow the shape of the dose curve; as a rule, active = well fitted curve in the direction sought with a large enough effect; inconclusive = small, poorly fitted or top-dose-only effect, or another doubt; inactive = no such curve, though single readings can be large; an effect the other way counts as inactive or inconclusive.

SMILES	JMJD2A Tudor inh	G9a inh	HP1b binding inh	L3MBTL1 inh	Sfp inh	BAZ2B block
O=C(O)c1ccc(Cn2cnc3cccnc32)cc1	n	39.8µM	n	x	n	n
Cc1ccc(C(C)C)c(OCC(=O)Nc2c(C(=O)c3ccccc3)oc3ccccc23)c1	n	n	n	x	x	n
CCOC(=O)N1CCN(CC(=O)Nc2nc3ccc(OC)cc3s2)CC1	n	x	n	n	n	n
N#Cc1ccc(C(=O)Nc2ccc3ccccc3c2)cc1	n	45µM	n	x	n	n
COc1ccc(CCN(C)C(=O)COC(=O)/C=C/c2ccc(C)o2)cc1OC	u	35.5µM	n	n	x	u
Cc1cc(-c2n[nH]c(=S)n2Cc2ccco2)n(C)n1	20µM	8.91µM	n	n	50.1µM	n
Cc1onc(-c2ccccc2)c1-c1csc(N/N=C/c2ccccc2)n1	u	x	n	n	n	n
CCOC(=O)COn1c(=O)c(-c2ccco2)[n+]([O-])c2ccccc21	n	10µM	n	u	25µM	u
CCC(C)N(C(=O)CSc1ncnc2sccc12)C1CCS(=O)(=O)C1 (stereo unspecified)	n	n[12.7 µM]	n	n	x	n
Cc1ccc(-n2nc3c(N4CCCC(C(=O)NCCc5ccccc5)C4)nnc(C)c3c2C)cc1 (stereo unspecified)	n	u	n	x	x	n
Fc1ccccc1N1CCN(C(c2ccccn2)c2nnnn2C2CCCCC2)CC1 (stereo unspecified)	n	14µM	n	n	n	79µM
S=C1SCN(Cc2ccccc2)CN1Cc1ccccc1	n	n	n	x	n	n
CCCCCCOc1ccc(N2C(=O)CC(NCc3ccc(S(N)(=O)=O)cc3)C2=O)cc1 (stereo unspecified)	n	n	n	n	n	n
CCC(C)CCCCNC1=NCCS1 (stereo unspecified)	n	n	n	n	n	n
CCn1c(SCC(=O)c2ccc(O)c(O)c2)nnc1-c1ccc(C)cc1	28µM	n[2.33 µM]	n	u	n	u
CC(=O)Nc1cccc(N=NN2CCCCC2)c1	n	22µM	n	n	n	n
COc1cccc(N=C2NC(=O)/C(=C/c3cc([N+](=O)[O-])ccc3O)S2)c1	u	u	u	x	n	56µM
Cc1[nH]c2ccccc2c1/C=N/NC(=O)CCC(=O)NCc1ccccc1	11µM	n	n	n	n	n
Nc1ccc(C(=O)OCC(=O)N2CCN(C(=O)c3ccco3)CC2)cc1[N+](=O)[O-]	n	n	n	n	n	n
Cc1ccc(NC(=O)/C=C/c2ccco2)cc1F	n	13µM	u	x	x	u
Cc1cccc(C)c1NC(=O)CCCN1C(=O)CCn2nc(-c3cn(C)c4ccccc34)cc21	n	n	n	x	x	n
CC(=O)Nc1cccc(NC(=O)CSc2nnc(Cc3cccn3C)n2CCc2ccccc2)c1	n	50µM	n	n	n	n
COc1ccc(N2CCN(C(=O)CCCN3C(=O)c4cccc5cccc(c45)C3=O)CC2)cc1	u	x	n	n	n	40µM
CCN(CC(=O)Nc1ccc2c(c1)OCCO2)CC(=O)Nc1ccccc1C(F)(F)F	5µM	x	28µM	n	x	x
CC(C)=CCc1c2c(c(O)c3c(=O)c4c(oc13)-c1cc(O)c(O)cc1OC4C=C(C)C)C=CC(C)(C)O2 (stereo unspecified)	35µM	x	u	x	x	x
SMILES	JMJD2A Tudor inh	G9a inh	HP1b binding inh	L3MBTL1 inh	Sfp inh	BAZ2B block
COCCCNC(=O)COc1ccc(S(=O)(=O)NCc2ccccc2)cc1Cl	n	n	n	n	n	n
C=CCSc1nnc(NC(=O)c2nc(SCC)ncc2Cl)s1	n	7.9µM	n	x	n	n
O=C(CSc1nc2ccccc2n1Cc1ccccc1Cl)N/N=C/c1ccccc1C(=O)O	n	n	n	u	u	n
Cc1ccc(S(=O)(=O)Oc2ccc3c(c2)O/C(=C\c2cccnc2)C3=O)cc1	u	n	n	x	n	n
COc1cccc(-c2cn3c(n2)sc2cc(C(=O)NC4CCCCCC4)ccc23)c1	n	n	n	x	x	u
Cn1ccnc1SCC(=O)c1ccc(OC(F)F)cc1	n	u	n	x	n	n
CCOc1ccccc1/C=N/Nc1nc(C)cc(=O)[nH]1	n	n	n	x	n	n
O=C(c1cnc2n(c1=O)CCS2)N1CCc2ccccc21	n	n	n	n	n	n
O=C(O)CSc1c(O)c2ccccc2[nH]c1=O	11µM	4.5µM	n	n	10µM	14µM
CN1CCN(C2=C(NS(=O)(=O)c3ccccc3)C(=O)c3ccccc3C2=O)CC1	n	28.2µM	n	x	n	u
CCOc1ccccc1NC(=O)Cn1c(=O)n(CCCCC(=O)NCCCOC)c(=O)c2ccccc21	n	n	n	x	x	79µM
CCCCC(=O)NC(c1cccc([N+](=O)[O-])c1)c1ccc2cccnc2c1O (stereo unspecified)	32µM	x	n	x	x	x
CCN(C(=O)CCS(=O)(=O)c1ccc2c(c1)CCN2C(C)=O)c1cccc(C(F)(F)F)c1	n	n	n	x	x	x
O=[N+]([O-])c1cc(-c2ccn[nH]2)ccc1Cl	n	n	n	x	n	n
CN(C)c1ccc(/C=N/N2C(=O)c3ccccc3C2=O)cc1	n	n	n	x	n	n
O=C(CSc1n[nH]c(=O)n1Cc1ccccc1)Nc1ccc(F)c(F)c1F	n	39.8µM	n	x	u	u
N#Cc1c(-c2ccccc2)cc(-c2ccccc2)nc1SCC(=O)NCC(=O)O	n	45µM	n	n	20µM	n
COc1ccc(C2=C/C(=C\c3cccc(OC(C)=O)c3)C(=O)O2)cc1	n	n	n	n	n	n
COc1ccc(NC(=O)C2CCN(C(=O)[C@@H]3Cc4ccccc4CN3C(=O)OC(C)(C)C)CC2)cc1	n	n	n	x	n	n
COC(=O)c1cc(Cl)c(NC(=O)C(C)C)cc1OC	n	n	n	n	n	n
COc1ccc(OC)c(-c2nc(C(=O)NC3CCN(Cc4ccccc4)CC3)cc3c2[nH]c2ccccc23)c1	u	n[12.7 µM]	n	x	n	u
CCCC(=O)N(Cc1cc(=O)[nH]c2ccccc12)c1ccccc1C	u	35µM	n	x	n	n
N#Cc1c(Cl)c(Cl)c2nnc(-c3ccc(Br)cc3)n2c1Cl	x	13µM	x	n	n	56µM
O=C(NC(=S)N1CCc2ccccc21)c1ccccc1	u	45µM	n	n	n	u
COc1ccccc1/C=N/OCC(=O)NCc1ccc2c(c1)OCO2	n	n	n	n	n	n
COc1cc(/C=N/n2nnnc2N)cc(Cl)c1OC	n	x	n	x	x	x

Screens from PubChem BioAssay.
